Screening data (PubChem)
LMNA splice mod – qHTS Assay for Modulators of Lamin A Splicing; 0.01% of 200,000 active; Potency, µM (doses to about 46.1 µM), for inactives: at the highest dose ratio change, negative = inhibition, usual class: inhibitors; HeLa LMNA splicing GFP/RFP minigene ratio, 48 h; active = well fitted inhibition curve with a large enough effect in the signal ratio, with a control signal flat, not every such curve was filed as active; inconclusive = small, poorly fitted or top-dose-only effect, or effect the other way, or a change in a side signal; the % refers to the signal ratio; note: potency is the fitted concentration of half-maximal effect; % is set by controls: 0 for no effect and ±100 for the full control effect
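Read-out is the ratio of GFP to DsRed2 object intensity, acquired by 488 nm laser-scanning cytometry on HeLa lamin A-EGFP minigene reporter cells. Compound incubation 48 hrs at 37 °C in Opti-MEM with 2% FBS; DMSO 0.5% final.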
Sfp inh – qHTS Assay for Inhibitors of Bacillus subtilis Sfp phosphopantetheinyl transferase (PPTase); 3.5% of 310,000 active; Biochemical Sfp PPTase activity, qHTS; Potency, µM, inactives show largest response in the series, negative = inhibition, usual class: inhibitors;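 note: the enzyme is Sfp with the accession as filed and its product quenches rhodamine fluorescence; potency is the fitted concentration of half-maximal effect; 0% = enzyme reaction without inhibitor and -100% = no enzyme wells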
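With Hepes-Na pH 7.6 buffer containing 10 mM MgCl2, Sfp (15 nM) modified BHQ-2-YbbR (12.5 uM) using rhodamine-CoA (5 uM). Two reads 30 minutes apart at 525/598 nm yielded each well's rate.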
miR-21 reporter – qHTS Assay for Modulators of miRNAs and/orActivators of miR-21. HeLa miR-21 FLuc reporter, luciferase, 48 h. Potency, µM (highest dose often 38.3 µM), inactives show at the highest dose activity change, positive = activation, most hits filed as activators. 340,000 tested, under 10 active. AID 2288, 2010;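 note: % of control where 0% means no effect; miR-21 action dims this reporter so a rising signal means less miR-21 action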
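Using DMEM plus 10% FBS, HeLa miR-21-FLuc cells are incubated with test compounds (final up to about 40uM) for 48 hours; firefly luciferase signal is then imaged following reagent-mediated lysis.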
ALDH1A1 inh – qHTS Assay for Inhibitors of Aldehyde Dehydrogenase 1 (ALDH1A1) | Aldehyde dehydrogenase 1A1 (Homo sapiens), P00352 | Purified ALDH1A1, NADH fluorescence, propionaldehyde substrate | Potency, µM (top dose mostly 75.3 µM), for inactives: top-dose activity, negative = inhibition, actives largely listed as inhibitors | 7.3% of 220,000 active; active = well fitted inhibition curve with a large enough effect, not every such curve was filed as active; inconclusive = small, poorly fitted or top-dose-only effect, or another doubt; inactive = no such curve, though single readings can be large or run the other way;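 note: potency is the fitted concentration of half-maximal effect; plate controls were no enzyme wells and a reference inhibitor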
G9a block – qHTS Assay for Inhibitors of Histone Lysine Methyltransferase G9a; Histone-lysine N-methyltransferase EHMT2 (Homo sapiens), Q96KQ7; G9a H3K9 monomethylation, AlphaScreen, 2 h; Potency, µM (titrated, usually from 102 µM), for the others: at the top dose activity, negative = inhibition, most hits filed as inhibitors; 8.8% of 350,000 active; AID 504332, 2011; note: potency is the fitted concentration of half-maximal effect; % is set by controls: 0 for no effect and ±100 for the full control effect; nearly all actives have a fitted effect of over 75% in size
Target sequence (Q96KQ7 913-1193 limits assumed): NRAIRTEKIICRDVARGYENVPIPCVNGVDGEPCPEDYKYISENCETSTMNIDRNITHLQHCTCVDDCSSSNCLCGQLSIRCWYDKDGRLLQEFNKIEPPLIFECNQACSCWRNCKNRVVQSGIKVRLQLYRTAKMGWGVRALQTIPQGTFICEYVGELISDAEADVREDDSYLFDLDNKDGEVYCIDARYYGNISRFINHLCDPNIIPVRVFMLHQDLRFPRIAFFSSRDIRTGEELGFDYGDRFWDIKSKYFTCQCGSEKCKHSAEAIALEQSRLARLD
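Step 1: enzyme (final 20 nM) with compound, 15 min RT. Step 2: substrate peptide 500 nM and SAM 20 uM, 2 h RT. Step 3: anti-H3K9me1 antibody and AlphaScreen beads, 10 min, then plate read.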
JMJD2E inh – qHTS Assay for Inhibitors of Human Jumonji Domain Containing 2E (JMJD2E); JMJD2E catalytic domain, FDH-coupled NADH fluorescence (FDH is formaldehyde dehydrogenase); Potency, µM (top dose mostly 57.1 µM), for the others: at the highest dose activity change, negative = inhibition, usual class: inhibitors; 1.6% of 230,000 active; Lysine-specific demethylase 4E (Homo sapiens), B2RXH2; active = well fitted inhibition curve with a large enough effect, not every such curve was filed as active; inconclusive = small, poorly fitted or top-dose-only effect, or another doubt; inactive = no such curve, though single readings can be large or run the other way;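 note: potency is the fitted concentration of half-maximal effect; 0% = wells with enzyme and -100% = buffer wells without enzyme; nearly all actives have a fitted effect of over 50% in size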
Target sequence (B2RXH2 1-337 limits assumed): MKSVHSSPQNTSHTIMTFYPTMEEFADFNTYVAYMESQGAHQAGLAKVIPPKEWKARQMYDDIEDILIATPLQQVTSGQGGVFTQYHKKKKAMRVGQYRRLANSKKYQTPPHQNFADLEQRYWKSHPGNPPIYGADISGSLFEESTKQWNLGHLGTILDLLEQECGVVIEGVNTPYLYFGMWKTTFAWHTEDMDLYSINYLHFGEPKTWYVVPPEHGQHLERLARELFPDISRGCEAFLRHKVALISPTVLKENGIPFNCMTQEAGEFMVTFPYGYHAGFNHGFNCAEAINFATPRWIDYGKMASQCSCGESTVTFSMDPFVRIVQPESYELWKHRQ
* hit, by the source's call; u = inconclusive; x = no result given; ! = not confirmed by another sample; [ ] = another dose, or the depositor's remark. This is a sample that favours compounds with a hit; in the whole collection about 13% have one here. Unless noted, calls come from the whole dose curve; as a rule, active = well fitted curve in the direction sought with a large enough effect; inconclusive = small, poorly fitted or top-dose-only effect, or another doubt; inactive = no such curve, though single readings can be large; an effect the other way counts as inactive or inconclusive.

SMILES	LMNA splice mod	Sfp inh	miR-21 reporter	ALDH1A1 inh	G9a block	JMJD2E inh
Cc1ccc(-n2nc(C)c3c(C)c(CCC(=O)Nc4ccc(CN5CCCC5)cc4)c(C)nc32)cc1	x	-22%	-5%	x	50µM*	u
COC(=O)CN1C(=O)C2(C(C#N)=C(N)Oc3n[nH]c(-c4cccs4)c32)c2ccccc21 (stereo not drawn)	7%	-6%	-1%	2.2µM*	-1%[59 µM]	5%
CCOC(=O)Nc1nc(-c2ccccc2)c(C(=O)c2ccccc2)s1	u	15%	25%	u	0%	2%
COC(=O)CCCCCCCCCC[N+]1(C)CCCCC1	u	1%	-11%	0%	16µM*	7%
CCOc1ccc(N2CC(C(=O)NCCc3c[nH]c4ccc(OC)cc34)CC2=O)cc1 (stereo not drawn)	x	17%	3%	x	-12%	x
COc1cc2c(cc1OC)C(C(=O)O)C(c1cc(Br)c(O)c(OC)c1)N(C)C2=O (stereo not drawn)	4%	-8%	-2%	-2%	35µM*	-5%
CCN1CCN(C(=O)Nc2ccccc2OC)CC1	-10%	u	-7%	0%	2.2µM*	3%
CCOCCCNC(=O)Cn1ncc2c([nH]c3ccccc32)c1=O	-11%[46 µM]	x	1%	x	-3%[59 µM]	x
COc1cc(NC(=O)CNS(=O)(=O)c2cccs2)cc(OC)c1OC	-15%[46 µM]	x	3%	x	6%[59 µM]	x
COc1c(Cl)cc(-c2noc(C)c2C(=O)NCc2ccc3c(c2)OCO3)cc1Cl	-8%	10%	-9%	0.71µM*	20%	-3%
COc1cc(C)c(S(=O)(=O)NOCc2ccccc2)c(C)c1C	x	7%	13%	x	13%[0.501 µM]	x
O=C(c1ccc(S(=O)(=O)Cc2ccccc2Cl)c([N+](=O)[O-])c1)N1CCN(c2ccccn2)CC1	x	1%	23%	18µM*	-38%	4%
CCCn1c2ccc(C)cc2c2nnc(SCCN3CCCCC3)nc21	x	u	6%	x	8.9µM*	x
COc1cccc(OC)c1C(=O)N1CCN(Cc2ccccc2C)CC1	u	-28%	-5%	u	32µM*	u
CN(N)C(=S)Nc1ccc(F)cc1	0%[46 µM]	u	0%	5%	50µM*	-27%
Cc1cccc([N+](=O)[O-])c1NC(=O)COC(=O)C1CC2CCCC(C1)C2=O (stereo not drawn)	x	x	x	x	5%[59 µM]	x
Cc1ccc(C(=O)COC(=O)CN2C(=O)C3C4CCC(C4)C3C2=O)cc1C (stereo not drawn)	x	6%	-2%	x	14%	x
Cc1cc(C)c(C)c(S(=O)(=O)N2CCN(C(=O)CNC(=O)c3ccco3)CC2)c1C	x	x	x	x	-3%[2.33 µM]	x
CC1(C)CC(=O)C(=CN2CCOCC2)C(=O)C1	6%[46 µM]	-30%	3%	10µM*	35µM*	-3%
O=C(O)Cn1c2ccccc2c2n[nH]c(=S)nc21	x	45µM*	2%	x	2.2µM*	x
Cc1cccc(NC(=O)c2ccc(CN3CC(=O)N4CCCCC4C3=O)cc2)c1C (stereo not drawn)	u	x	6%	x	2%[59 µM]	x
COc1ccccc1OCC(=O)NNc1c2ccccc2nc2ccccc12	x	5%	28%	x	35µM*	u
Cc1ccc(NC(=O)[C@H](NC(=O)[C@@H]2Cc3ccccc3CN2)c2ccccc2)c(C)c1	x	-9%	-10%	x	x	x
CC1CCN(S(=O)(=O)c2ccc(C(=O)Nc3nc4ccc(F)cc4s3)cc2)CC1	-1%[46 µM]	x	8%	x	0%[59 µM]	x
CN=C1S/C(=C\c2ccc(N3CCCC3)c(F)c2)C(=O)N1C	x	71µM*	-36%	-1%	7%	-3%
SMILES	LMNA splice mod	Sfp inh	miR-21 reporter	ALDH1A1 inh	G9a block	JMJD2E inh
COc1ccc(N2CCSC2C(=O)NN)cc1 (stereo not drawn)	-16%	2%	-25%	3.2µM*	10%[59 µM]	1%
OCCNC(=S)Nc1ccc2nsnc2c1	u	-39%	0%	-1%	35µM*	-19%
COc1ccccc1N(Cc1cc(=O)[nH]c2ccccc12)C(C)=O	x	7%	-1%	x	u	x
COC(CC(=O)NNC(=S)Nc1ccc(Cl)cc1)OC	28%[9.22 µM]	25%	-5%	-4%	1%	-5%
CNC(=O)C(=O)Nc1cc2c3c(c1)C(C)C(=O)N3CCC2 (stereo not drawn)	x	18%	4%	x	1.4µM*	x
S=c1[nH]ncn1/N=C/c1cccs1	x	-24%	0%	x	7.9µM*	1%
CCOC(=O)c1sc(N2C(=O)C(O)=C(C(=O)c3ccc(C)o3)C2c2ccc(OC)c(OC)c2)nc1C (stereo not drawn)	x	12%	-5%	x	24%	x
O=C(CNCC1CCCCC1)Nc1ccc(N2CCCCC2)cc1	-4%[9.22 µM]	u	-4%	u	22µM*	28µM*
Cc1ccc(OCCNC(=O)c2ccccc2F)cc1	x	13%	-23%	x	47%	x
Cc1ccc(S(=O)(=O)NCCCCCC(=O)Nc2c(C)n(C)n(-c3ccccc3)c2=O)cc1	3%[46 µM]	11%	0%	13µM*	1%	-6%
O=C(CNC(=O)c1ccc(F)cc1)c1ccc(Cl)cc1	x	-15%	-67%	x	u	x
O=C(CCNC(=O)c1ccc(Br)cc1)Nc1ccccc1N1CCCCC1	x	x	x	x	56µM*	x
COc1c(N2CCNC(C)C2)c(F)cc2c(=O)c(C(=O)O)cn(C3CC3)c12 (stereo not drawn)	x	-18%	x	u	x	u
COC(=O)CCCOc1ccc(Cl)cc1Cl	-8%	-3%	x	13%	x	6%
COc1cc(/C=N/NC(=O)Cn2nnc3ccccc32)ccc1O	x	-2%	9%	-1%	23%	-21%
COc1cc(NS(=O)(=O)c2ccc(N/C=C(\C#N)c3nc4ccccc4o3)cc2)nc(OC)n1	u	15%	-19%	15%	16%[2.33 µM]	0%
COc1ccc2c(c1)-c1nc(/N=C/c3cccc(OC)c3O)sc1CC2	-16%	-1%	-18%	11µM*	18µM*	2%
Cc1cc(=O)oc2cc(OCC(=O)N3CCC(C(N)=O)CC3)ccc12	x	12%	3%	x	x	x
COc1cc(OC)c(C2CC(=O)N3CN(c4ccccc4C)CSC3=C2C#N)cc1OC (stereo not drawn)	-9%	4µM*	6%	4µM*	u	22µM*
CCCn1c(N)c(N(CCOC)C(=O)c2cc3c(s2)CCC(CC)C3)c(=O)[nH]c1=O (stereo not drawn)	x	x	x	x	21%[2.33 µM]	x
COc1ccc(NC(=O)CSc2nnc(-c3ccccc3)n2Cc2ccco2)c(OC)c1	-5%	u	1%	u	11%[59 µM]	2%
C/C=C/c1ccc2oc(-c3ccc(O)cc3)c(C)c2c1	x	16%	x	u	x	u
CC(C)c1ccc(Nc2nnc(SC3CCOC3=O)s2)cc1 (stereo not drawn)	-12%	-5%	-12%	u	3%[59 µM]	6%
